# According to the supplement of paper PMC8728848:
# Many of the other results were omitted from the sample, so the strongest signals are more common in it than they were.
# B1: DC-ASGPR S+GEE (Homo sapiens) (protein)
# chain: MTRTYENFQYLENKVKVQGFKNGPLPLQSLLQRLRSGPCHLLLSLGLGLLLLVIICVVGFQNSKFQRDLVTLRTDFSNFTSNTVAEIQALTSQGSSLEETIASLKAEVEGFKQERQAVHSEMLLRVQQLVQDLKKLTCQVATINNNGEEASTEGTCCPVNWVEHQDSCYWFSHSGMSWAEAEKYCQLKNAHLVVINSREEQNFVQKYLGSAYTWMGLSDPEGAWKWVDGTDYATGFQNWKPGQPDDWQGHGLGGGEDCAHFHPDGRWNDDVCQRPYHWVCEAGLGQTSQESH
# Key:
# Experiment in all cases: glycan array binding signal (z-score within array); higher = stronger binding
# Details in all cases: glycan notation: IUPAC condensed, linker removed
# [1] = target: Fuc(a1-2)Gal(b1-3)GalNAc(b1-3)Gal(a1-4)Gal(b1-4)Glc
# In short: (§1)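 The binding signal is a Z-score computed within each array and averaged over linkers. Arrays of the same protein sequence at different concentrations or buffers were also averaged together. Data originate from 3228 arrays in the Consortium for Functional Glycomics database, kept only where the protein sequence was available.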
# [2] = target: Fuc(a1-2)Gal(b1-4)[Fuc(a1-3)]GlcNAc
# In short: as §1
# [3] = target: Fuc(a1-2)[Gal(a1-3)]Gal(b1-3)GlcNAc(b1-6)GalNAc
# In short: as §1
# [4] = target: Fuc(a1-2)[GalNAc(a1-3)]Gal(b1-4)GlcNAc(b1-3)Gal(b1-4)GlcNAc
# In short: as §1
# [5] = target: Fuc(a1-2)[GalNAc(a1-4)]Gal(b1-4)GlcNAc
# In short: as §1
# [6] = target: Fuc(a1-2)[GalNAc(b1-3)]Gal
# In short: as §1
# [7] = target: Fuc(a1-3)[Gal(b1-4)]GlcNAc(b1-2)Man(a1-3)[Fuc(a1-3)[Gal(b1-4)]GlcNAc(b1-2)Man(a1-6)]Man(b1-4)GlcNAc(b1-4)GlcNAc
# In short: as §1
# [8] = target: Gal(a1-3)Gal(b1-3)GlcNAc(b1-3)GalNAc
# In short: as §1
# [9] = target: Gal(a1-3)Gal(b1-3)GlcNAc(b1-6)GalNAc
# In short: as §1
# [10] = target: Gal(a1-3)Gal(b1-4)GlcNAc(b1-6)GalNAc
# In short: as §1
# [11] = target: Gal(b1-3)GlcNAc(b1-6)GalNAc
# In short: as §1
# [12] = target: Gal(b1-3)GlcNAc6S
# In short: as §1
# [13] = target: Gal(b1-3)[Neu5Ac(a2-6)]GlcNAc(b1-4)Gal(b1-4)Glc
# In short: as §1
# [14] = target: Gal(b1-4)GlcNAc(b1-3)Gal(b1-4)GlcNAc
# In short: as §1
# [15] = target: Gal(b1-4)GlcNAc(b1-3)Gal(b1-4)GlcNAc(b1-3)Gal(b1-4)GlcNAc(b1-3)Gal(b1-4)GlcNAc(b1-2)[Gal(b1-4)GlcNAc(b1-3)Gal(b1-4)GlcNAc(b1-3)Gal(b1-4)GlcNAc(b1-3)Gal(b1-4)GlcNAc(b1-6)]Man(a1-6)[Gal(b1-4)GlcNAc(b1-3)Gal(b1-4)GlcNAc(b1-3)Gal(b1-4)GlcNAc(b1-3)Gal(b1-4)GlcNAc(b1-2)Man(a1-3)]Man(b1-4)GlcNAc(b1-4)[Fuc(a1-6)]GlcNAc
# In short: as §1
# [16] = target: Gal6P(b1-4)GlcNAc
# In short: as §1
# [17] = target: Gal6S(b1-4)GlcNAc
# In short: as §1
# [18] = target: GalNAc(b1-3)Gal(a1-4)Gal(b1-4)GlcNAc
# In short: as §1
# [19] = target: GalNAc(b1-3)Gal(a1-4)Gal(b1-4)GlcNAc(b1-3)Gal(b1-4)Glc
# In short: as §1
# [20] = target: GalNAc(b1-4)GlcNAc(b1-3)GalNAc(b1-4)GlcNAc
# In short: as §1
# [21] = target: GalNAc3S(b1-4)[Fuc(a1-3)]GlcNAc
# In short: as §1
# [22] = target: Glc(b1-4)Glc
# In short: as §1
# [23] = target: GlcNAc(a1-4)Gal(b1-4)GlcNAc
# In short: as §1
# [24] = target: GlcNAc(b1-3)Gal(b1-4)GlcNAc(b1-3)Gal(b1-4)GlcNAc(b1-3)Gal(b1-4)GlcNAc(b1-2)Man(a1-3)[GlcNAc(b1-3)Gal(b1-4)GlcNAc(b1-3)Gal(b1-4)GlcNAc(b1-3)Gal(b1-4)GlcNAc(b1-2)Man(a1-6)]Man(b1-4)GlcNAc(b1-4)GlcNAc
# In short: as §1
# [25] = target: GlcNAc(b1-3)GalNAc
# In short: as §1
# [26] = target: GlcNAc(b1-4)GlcNAc(b1-4)GlcNAc(b1-4)GlcNAc(b1-4)GlcNAc(b1-4)GlcNAc
# In short: as §1
# [27] = target: GlcNAc(b1-6)GalNAc
# In short: as §1
# [28] = target: Man(a1-3)[Man(a1-6)]Man(a1-6)[Man(a1-2)Man(a1-3)]Man(b1-4)GlcNAc(b1-4)GlcNAc
# In short: as §1
# [29] = target: Man(a1-3)[Man(a1-6)]Man(b1-4)GlcNAc(b1-4)GlcNAc
# In short: as §1
# [30] = target: Man(a1-3)[Man(a1-6)]Man(b1-4)GlcNAc(b1-4)[Fuc(a1-6)]GlcNAc
# In short: as §1
# [31] = target: Man(b1-4)GlcNAc
# In short: as §1
# [32] = target: Neu5Ac(a2-3)Gal(b1-3)GalNAc(b1-4)[Neu5Ac(a2-3)]Gal(b1-4)Glc
# In short: as §1
# [33] = target: Neu5Ac(a2-3)Gal(b1-3)GlcNAc(b1-6)GalNAc
# In short: as §1
# [34] = target: Neu5Ac(a2-3)Gal(b1-4)GlcNAc(b1-2)Man(a1-3)[Neu5Ac(a2-6)Gal(b1-4)GlcNAc(b1-2)Man(a1-6)]Man(b1-4)GlcNAc(b1-4)GlcNAc
# In short: as §1
# [35] = target: Neu5Ac(a2-3)Gal(b1-4)GlcNAc(b1-3)Gal
# In short: as §1
# [36] = target: Neu5Ac(a2-3)Gal(b1-4)GlcNAc(b1-6)GalNAc
# In short: as §1
# [37] = target: Neu5Ac(a2-3)Gal6S(b1-4)GlcNAc
# In short: as §1
# [38] = target: Neu5Ac(a2-6)Gal(b1-4)GlcNAc(b1-2)Man(a1-6)[Gal(b1-4)GlcNAc(b1-2)Man(a1-3)]Man(b1-4)GlcNAc(b1-4)GlcNAc
# In short: as §1
# [39] = target: Neu5Ac(a2-6)GalNAc(b1-4)GlcNAc6S
# In short: as §1
# [40] = target: Neu5Ac(a2-8)Neu5Ac(a2-3)Gal(b1-3)GalNAc(b1-4)[Neu5Ac(a2-8)Neu5Ac(a2-3)]Gal(b1-4)Glc
# In short: as §1
# [41] = target: Neu5Ac(a2-8)Neu5Ac(a2-8)Neu5Ac(a2-8)Neu5Ac(a2-3)[GalNAc(b1-4)]Gal(b1-4)Glc
# In short: as §1
# [42] = target: Neu5Gc(a2-3)Gal(b1-4)Glc
# In short: as §1
binder,measurement,setting,value
B1,glycan array binding signal (z-score),[1],0.011
same,glycan array binding signal (z-score),[2],-0.28
same,glycan array binding signal (z-score),[3],3.42
same,glycan array binding signal (z-score),[4],0.807
same,glycan array binding signal (z-score),[5],3.75
same,glycan array binding signal (z-score),[6],4
same,glycan array binding signal (z-score),[7],-0.015
same,glycan array binding signal (z-score),[8],-0.224
same,glycan array binding signal (z-score),[9],4.91
same,glycan array binding signal (z-score),[10],3.92
same,glycan array binding signal (z-score),[11],3.77
same,glycan array binding signal (z-score),[12],-0.332
same,glycan array binding signal (z-score),[13],-0.315
same,glycan array binding signal (z-score),[14],-0.268
same,glycan array binding signal (z-score),[15],-0.145
same,glycan array binding signal (z-score),[16],-0.321
same,glycan array binding signal (z-score),[17],-0.262
same,glycan array binding signal (z-score),[18],4.67
same,glycan array binding signal (z-score),[19],4.39
same,glycan array binding signal (z-score),[20],3.84
same,glycan array binding signal (z-score),[21],-0.27
same,glycan array binding signal (z-score),[22],-0.376
same,glycan array binding signal (z-score),[23],-0.318
same,glycan array binding signal (z-score),[24],-0.276
same,glycan array binding signal (z-score),[25],-0.312
same,glycan array binding signal (z-score),[26],-0.22
same,glycan array binding signal (z-score),[27],3.74
same,glycan array binding signal (z-score),[28],-0.252
same,glycan array binding signal (z-score),[29],-0.021
same,glycan array binding signal (z-score),[30],-0.295
same,glycan array binding signal (z-score),[31],-0.339
same,glycan array binding signal (z-score),[32],-0.329
same,glycan array binding signal (z-score),[33],4.84
same,glycan array binding signal (z-score),[34],-0.297
same,glycan array binding signal (z-score),[35],-0.325
same,glycan array binding signal (z-score),[36],4.38
same,glycan array binding signal (z-score),[37],-0.32
same,glycan array binding signal (z-score),[38],-0.355
same,glycan array binding signal (z-score),[39],0.608
same,glycan array binding signal (z-score),[40],-0.342
same,glycan array binding signal (z-score),[41],1.61
same,glycan array binding signal (z-score),[42],-0.351
